Source: the supplement of paper PMC10849652
Of roughly 8,800 targets only a part is listed; those with a hit were picked by preference. About 0.5% of all pairs of compound and target were hits.

Experiments:
Experiment in all cases: log2 fold change, soluble protein after heating vs DMSO (PISA); higher = thermal stabilisation; K562 lysate, 10 uM; active = over 0.2 and 3.5 SD of the protein, either way, in both replicates (recomputed)
erlotinib = compound: C#Cc1cccc(Nc2ncnc3cc(OCCOC)c(OCCOC)cc23)c1 [erlotinib]
Outline: (§1)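 Quantification was by TMTpro 16plex LC-MS/MS with equalised channel sums, applied to the supernatant after 21,000xg for 90 min. Samples were crude K562 extract at 1 mg/mL protein in PBS pH 7.4 with 1 mM MgCl2, treated with 10 μM compound for 30 min, heated for 3 min across 48°C-58°C, pooled and brought to 0.5% NP-40 at 4°C. Values are log-two fold changes in thermal stability relative to solvent controls, from duplicates.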

[1] = compound: C/C(=N\NC(=O)C1=CC(=CC=C1)S(=O)(=O)N2CCOCC2)/C3=C(C=CC(=C3)Cl)O
Outline: as §1

[2] = compound: C1=CC(=CC=C1C2=NC3=C(N2)C=C(C=C3)C(=O)N)OC4=CC=C(C=C4)Cl
Outline: as §1

[3] = compound: C1=CC2=C(C=CC(=C2)/C=C\3/C(=O)NC(=NCC4=CC=CS4)S3)N=C1
Outline: as §1

[4] = compound: C1=CC2=NC=CN=C2C=C1/C=C/3\C(=O)NC(=O)S3
Outline: as §1

[5] = compound: C1=CC=C(C=C1)C2=NC(=C(N2)C3=CC=NC=C3)C4=CC(=C(C=C4)Cl)O
Outline: as §1

[6] = compound: C1=CC=C2C(=C1)C3=NNC4=CC=CC(=C43)C2=O
Outline: as §1

[7] = compound: C1CCN(C1)C(=O)NC2=CC=CC(=C2)NC3=NC=C(C(=N3)NCCC4=CN=CN4)Br
Outline: as §1

[8] = compound: C1CN(CCC1(CC2=CC=C(C=C2)Cl)N)C3=NC=NC4=C3C=CN4
Outline: as §1

IRAK-1-4 Inhibitor I = compound: C1COCCN1CCN2C3=CC=CC=C3N=C2NC(=O)C4=CC(=CC=C4)[N+](=O)[O-] [IRAK-1-4 Inhibitor I]
Outline: as §1

ibrutinib = compound: C=CC(=O)N1CCC[C@@H](n2nc(-c3ccc(Oc4ccccc4)cc3)c3c(N)ncnc32)C1 [ibrutinib]
Outline: as §1

[9] = compound: CC(=O)c1cnc2ccc(-c3cc(Cl)c(O)c(Cl)c3)nc2c1N[C@H]1CC[C@H](CN(C)C)CC1
Outline: as §1

ralimetinib = compound: CC(C)(C)Cn1c(N)nc2ccc(-c3[nH]c(C(C)(C)C)nc3-c3ccc(F)cc3)nc21 [ralimetinib]
Outline: as §1

[10] = compound: CC(C)(O)CC(=O)NCCn1ccc2ncnc(Nc3ccc(Oc4cccc(C(F)(F)F)c4)c(Cl)c3)c21
Outline: as §1

[11] = compound: CC(C)C1=C2N=C(C=C(N2N=C1)NCC3=CC=CC=C3)NCCCCCCN
Outline: as §1

[12] = compound: CC1=C(C(CC(=O)N1)C2=CC=C(C=C2)C(F)(F)F)C(=O)NC3=C(C=C4C(=C3)C=NN4)F
Outline: as §1

[13] = compound: CC1=C(C2=C(C=C1)C(=O)C3=CC=CC=C3N2CCCN)C
Outline: as §1

[14] = compound: CC1=C(C=C(C=C1)NC(=O)C2=CC(=CC=C2)C(C)(C)C#N)NC3=CC4=C(C=C3)N=CN(C4=O)C
Outline: as §1

[15] = compound: CC1=C(C=C(C=C1)NC(=O)C2=CC(=CC=C2)N(C)C)NC(=O)C3=CC=C(C=C3)O
Outline: as §1

[16] = compound: CC1=CC=C(C=C1)SC2=C3C=C(SC3=CN=C2)C(=O)N
Outline: as §1

Measured: log2 fold change

LIG3 (UniProt P49916)
UniProt P49916, sequence (P49916 whole entry, looked up): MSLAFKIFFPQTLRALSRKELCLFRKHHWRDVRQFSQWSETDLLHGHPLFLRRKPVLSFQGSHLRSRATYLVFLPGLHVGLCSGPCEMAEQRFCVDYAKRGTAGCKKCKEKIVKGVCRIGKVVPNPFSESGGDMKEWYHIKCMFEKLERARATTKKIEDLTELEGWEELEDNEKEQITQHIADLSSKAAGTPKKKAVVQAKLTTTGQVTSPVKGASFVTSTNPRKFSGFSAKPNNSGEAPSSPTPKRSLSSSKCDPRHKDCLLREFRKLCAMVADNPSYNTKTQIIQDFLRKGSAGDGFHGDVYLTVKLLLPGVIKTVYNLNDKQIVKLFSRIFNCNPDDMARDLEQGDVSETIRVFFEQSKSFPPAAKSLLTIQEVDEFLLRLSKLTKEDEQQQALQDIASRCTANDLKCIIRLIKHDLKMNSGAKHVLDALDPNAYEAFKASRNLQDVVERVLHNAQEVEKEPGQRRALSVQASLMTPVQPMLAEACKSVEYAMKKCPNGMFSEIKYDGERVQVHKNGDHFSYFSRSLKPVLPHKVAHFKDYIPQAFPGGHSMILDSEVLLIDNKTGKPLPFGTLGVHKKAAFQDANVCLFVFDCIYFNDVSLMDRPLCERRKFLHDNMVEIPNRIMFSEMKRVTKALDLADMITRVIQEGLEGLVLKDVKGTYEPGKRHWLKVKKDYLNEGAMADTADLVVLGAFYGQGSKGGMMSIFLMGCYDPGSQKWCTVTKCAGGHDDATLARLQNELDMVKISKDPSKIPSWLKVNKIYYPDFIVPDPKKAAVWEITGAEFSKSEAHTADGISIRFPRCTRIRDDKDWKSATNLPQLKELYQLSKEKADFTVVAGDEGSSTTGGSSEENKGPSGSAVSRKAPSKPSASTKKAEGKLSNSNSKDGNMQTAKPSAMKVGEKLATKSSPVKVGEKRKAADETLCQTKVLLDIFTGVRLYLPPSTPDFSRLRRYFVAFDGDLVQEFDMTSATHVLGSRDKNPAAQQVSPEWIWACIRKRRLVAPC
inactive: erlotinib -0.003 | [1] 0.027 | [2] -0.04 | [3] 0.009 | [4] -0.006 | [5] 0.011 | [6] -0.013 | [7] 0 | [8] -0.036 | IRAK-1-4 Inhibitor I -0.035 | ibrutinib -0.006 | [9] 0.007 | ralimetinib 0.063 | [10] 0.023 | [11] -0.002 | [12] -0.018 | [13] 0.04 | [14] -0.015 | [15] 0.028 | [16] 0.015

LZTS1 (UniProt Q9Y250)
UniProt Q9Y250, sequence (Q9Y250 whole entry, looked up): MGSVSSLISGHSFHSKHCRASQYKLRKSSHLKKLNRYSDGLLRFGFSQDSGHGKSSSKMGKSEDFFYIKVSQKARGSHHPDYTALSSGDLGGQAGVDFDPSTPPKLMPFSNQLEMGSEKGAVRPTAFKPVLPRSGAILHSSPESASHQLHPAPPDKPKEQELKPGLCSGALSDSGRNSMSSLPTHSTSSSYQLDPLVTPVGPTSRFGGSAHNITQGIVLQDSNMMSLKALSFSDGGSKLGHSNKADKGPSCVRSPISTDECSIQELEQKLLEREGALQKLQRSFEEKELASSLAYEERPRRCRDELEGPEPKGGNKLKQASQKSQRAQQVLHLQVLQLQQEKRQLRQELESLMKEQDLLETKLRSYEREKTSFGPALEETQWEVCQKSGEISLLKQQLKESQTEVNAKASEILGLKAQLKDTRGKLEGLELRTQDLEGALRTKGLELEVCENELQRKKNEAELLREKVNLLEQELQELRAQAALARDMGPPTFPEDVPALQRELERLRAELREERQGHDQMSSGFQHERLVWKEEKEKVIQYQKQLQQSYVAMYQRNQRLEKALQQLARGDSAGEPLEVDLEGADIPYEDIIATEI
inactive: erlotinib 0.182 | [1] 0.832 | [2] 0.291 | [3] -0.011 | [4] -0.12 | [5] 0.113 | [6] -0.075 | [7] -0.2 | [8] -0.07 | IRAK-1-4 Inhibitor I 0.055 | ibrutinib 0.104 | [9] -0.008 | ralimetinib 0.049 | [10] -0.176 | [11] 0.116 | [12] -0.028 | [13] -0.233 | [14] 0.705 | [15] -0.111 | [16] -0.007

KNSTRN (UniProt Q9Y448)
inactive: erlotinib -0.007 | [1] -0.003 | [2] -0.018 | [3] 0.006 | [4] -0.018 | [5] 0.015 | [6] 0.012 | [7] 0.036 | [8] -0.061 | IRAK-1-4 Inhibitor I -0.039 | ibrutinib -0.017 | [9] 0.018 | ralimetinib 0.027 | [10] 0.081 | [11] -0.008 | [12] 0.022 | [13] -0.023 | [14] -0.032 | [15] 0 | [16] 0.002

MON2 isoform 5 (UniProt Q7Z3U7)
UniProt Q7Z3U7, sequence (Q7Z3U7 whole entry, looked up): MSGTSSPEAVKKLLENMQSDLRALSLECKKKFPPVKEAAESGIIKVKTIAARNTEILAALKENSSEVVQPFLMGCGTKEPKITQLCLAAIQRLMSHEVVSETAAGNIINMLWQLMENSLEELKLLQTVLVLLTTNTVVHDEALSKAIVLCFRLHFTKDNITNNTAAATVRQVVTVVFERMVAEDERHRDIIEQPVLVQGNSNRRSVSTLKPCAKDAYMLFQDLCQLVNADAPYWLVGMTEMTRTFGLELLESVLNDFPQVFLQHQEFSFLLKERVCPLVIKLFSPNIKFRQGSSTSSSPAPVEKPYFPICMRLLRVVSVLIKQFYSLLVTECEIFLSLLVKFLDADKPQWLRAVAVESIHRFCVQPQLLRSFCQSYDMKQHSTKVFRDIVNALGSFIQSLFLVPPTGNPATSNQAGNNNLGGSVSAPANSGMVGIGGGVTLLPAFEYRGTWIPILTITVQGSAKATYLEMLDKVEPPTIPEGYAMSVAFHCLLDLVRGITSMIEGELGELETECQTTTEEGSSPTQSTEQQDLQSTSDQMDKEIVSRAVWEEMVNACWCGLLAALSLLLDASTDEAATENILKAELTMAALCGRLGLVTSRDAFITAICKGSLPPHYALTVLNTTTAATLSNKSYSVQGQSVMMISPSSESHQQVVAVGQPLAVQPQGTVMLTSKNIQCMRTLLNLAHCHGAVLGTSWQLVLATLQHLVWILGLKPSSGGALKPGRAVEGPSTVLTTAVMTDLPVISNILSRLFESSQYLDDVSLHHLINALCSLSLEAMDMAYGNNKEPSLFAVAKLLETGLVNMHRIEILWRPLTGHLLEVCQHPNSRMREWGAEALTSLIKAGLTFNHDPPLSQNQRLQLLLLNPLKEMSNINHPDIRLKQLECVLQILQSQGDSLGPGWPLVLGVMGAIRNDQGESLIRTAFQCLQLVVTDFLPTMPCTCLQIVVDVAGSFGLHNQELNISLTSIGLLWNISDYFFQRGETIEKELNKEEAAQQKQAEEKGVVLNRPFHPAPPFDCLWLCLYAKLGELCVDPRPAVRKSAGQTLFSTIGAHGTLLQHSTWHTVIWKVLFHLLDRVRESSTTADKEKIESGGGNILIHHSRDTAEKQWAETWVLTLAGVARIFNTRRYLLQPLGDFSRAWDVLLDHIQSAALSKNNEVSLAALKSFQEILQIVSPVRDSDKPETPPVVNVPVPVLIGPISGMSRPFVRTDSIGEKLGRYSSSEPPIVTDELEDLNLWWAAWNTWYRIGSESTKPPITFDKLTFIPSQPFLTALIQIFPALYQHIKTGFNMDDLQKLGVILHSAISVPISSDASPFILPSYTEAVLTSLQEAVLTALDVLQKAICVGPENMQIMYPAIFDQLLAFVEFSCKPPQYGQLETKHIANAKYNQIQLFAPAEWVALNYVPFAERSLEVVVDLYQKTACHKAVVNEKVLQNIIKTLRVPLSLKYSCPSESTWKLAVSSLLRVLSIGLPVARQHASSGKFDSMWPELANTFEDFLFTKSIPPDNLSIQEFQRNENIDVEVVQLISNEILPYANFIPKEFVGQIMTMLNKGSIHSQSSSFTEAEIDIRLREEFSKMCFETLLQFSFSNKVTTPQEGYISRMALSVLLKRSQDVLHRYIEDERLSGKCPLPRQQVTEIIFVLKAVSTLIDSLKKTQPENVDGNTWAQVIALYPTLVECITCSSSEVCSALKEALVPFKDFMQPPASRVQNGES
inactive: erlotinib 0.031 | [1] -0.031 | [2] -0.018 | [3] 0.019 | [4] 0.001 | [5] -0.016 | [6] -0.021 | [7] 0.012 | [8] 0.04 | IRAK-1-4 Inhibitor I 0.009 | ibrutinib -0.027 | [9] 0.001 | ralimetinib 0.017 | [10] -0.042 | [11] -0.02 | [12] 0.012 | [13] 0.002 | [14] 0.01 | [15] 0.025 | [16] 0

MBD2 (UniProt Q9UBB5)
inactive: erlotinib 0.013 | [1] -0.933 | [2] -0.003 | [3] 0.05 | [4] -0.016 | [5] 0.094 | [6] 0.023 | [7] -0.069 | [8] -0.011 | IRAK-1-4 Inhibitor I 0.016 | ibrutinib 0.013 | [9] 0.018 | ralimetinib -0.043 | [10] -0.03 | [11] 0.016 | [12] -0.013 | [13] -0.017 | [14] -0.053 | [15] -0.048 | [16] 0.007

MAP11 (UniProt Q8WVR3)
UniProt Q8WVR3, sequence (Q8WVR3 whole entry, looked up): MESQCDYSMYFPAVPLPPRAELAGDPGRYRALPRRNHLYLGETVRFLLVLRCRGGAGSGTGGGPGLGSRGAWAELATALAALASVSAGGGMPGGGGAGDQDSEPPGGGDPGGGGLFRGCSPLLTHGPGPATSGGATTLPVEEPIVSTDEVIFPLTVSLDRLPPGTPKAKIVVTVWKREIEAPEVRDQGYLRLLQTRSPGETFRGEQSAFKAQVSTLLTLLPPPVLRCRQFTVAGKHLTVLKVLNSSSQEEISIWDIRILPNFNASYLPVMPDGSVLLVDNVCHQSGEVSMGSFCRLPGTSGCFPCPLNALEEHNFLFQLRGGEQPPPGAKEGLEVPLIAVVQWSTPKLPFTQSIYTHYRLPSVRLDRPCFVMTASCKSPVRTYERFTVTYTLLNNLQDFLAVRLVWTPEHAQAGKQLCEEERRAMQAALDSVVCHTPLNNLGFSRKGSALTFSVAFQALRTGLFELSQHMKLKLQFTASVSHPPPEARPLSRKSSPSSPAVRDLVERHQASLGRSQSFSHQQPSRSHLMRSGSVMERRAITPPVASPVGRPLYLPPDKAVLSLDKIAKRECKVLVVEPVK
inactive: erlotinib 0.013 | [1] -0.018 | [2] -0.009 | [3] 0.006 | [4] 0.061 | [5] -0.004 | [6] 0.064 | [7] -0.135 | [8] 0.02 | IRAK-1-4 Inhibitor I -0.02 | ibrutinib 0.064 | [9] 0.072 | ralimetinib 0.037 | [10] -0.008 | [11] -0.005 | [12] 0.105 | [13] -0.063 | [14] 0.014 | [15] -0.031 | [16] 0.078

KSR1 (UniProt Q8IVT5)
inactive: erlotinib 0.011 | [1] -0.099 | [2] -0.038 | [3] 0.058 | [4] 0.022 | [5] 0.059 | [6] -0.078 | [7] 0.015 | [8] -0.037 | IRAK-1-4 Inhibitor I -0.008 | ibrutinib 0.021 | [9] -0.103 | ralimetinib 0.054 | [10] 0.021 | [11] -0.025 | [12] -0.011 | [13] -0.032 | [14] 0.007 | [15] 0.019 | [16] -0.074

MAPK6 (UniProt Q16659)
inactive: erlotinib -0.004 | [1] 0.036 | [2] 0.019 | [3] 0.006 | [4] 0.015 | [5] 0.001 | [6] 0.069 | [7] 0.068 | [8] 0.015 | IRAK-1-4 Inhibitor I -0.027 | ibrutinib 0.07 | [9] 0.025 | ralimetinib 0.004 | [10] -0.05 | [11] 0.012 | [12] 0 | [13] 0 | [14] -0.006 | [15] 0.029 | [16] 0.021

KIF14 (UniProt Q15058)
inactive: erlotinib 0.031 | [1] -0.06 | [2] 0.016 | [3] -0.04 | [4] -0.176 | [5] 0.01 | [6] -0.032 | [7] -0.002 | [8] 0.008 | IRAK-1-4 Inhibitor I -0.014 | ibrutinib 0.086 | [9] 0.024 | ralimetinib 0.002 | [10] 0.003 | [11] 0.017 | [12] 0.002 | [13] -0.011 | [14] 0.007 | [15] 0.041 | [16] -0.012

KIF2A isoform 4 (UniProt O00139)
UniProt O00139, sequence (O00139 whole entry, looked up): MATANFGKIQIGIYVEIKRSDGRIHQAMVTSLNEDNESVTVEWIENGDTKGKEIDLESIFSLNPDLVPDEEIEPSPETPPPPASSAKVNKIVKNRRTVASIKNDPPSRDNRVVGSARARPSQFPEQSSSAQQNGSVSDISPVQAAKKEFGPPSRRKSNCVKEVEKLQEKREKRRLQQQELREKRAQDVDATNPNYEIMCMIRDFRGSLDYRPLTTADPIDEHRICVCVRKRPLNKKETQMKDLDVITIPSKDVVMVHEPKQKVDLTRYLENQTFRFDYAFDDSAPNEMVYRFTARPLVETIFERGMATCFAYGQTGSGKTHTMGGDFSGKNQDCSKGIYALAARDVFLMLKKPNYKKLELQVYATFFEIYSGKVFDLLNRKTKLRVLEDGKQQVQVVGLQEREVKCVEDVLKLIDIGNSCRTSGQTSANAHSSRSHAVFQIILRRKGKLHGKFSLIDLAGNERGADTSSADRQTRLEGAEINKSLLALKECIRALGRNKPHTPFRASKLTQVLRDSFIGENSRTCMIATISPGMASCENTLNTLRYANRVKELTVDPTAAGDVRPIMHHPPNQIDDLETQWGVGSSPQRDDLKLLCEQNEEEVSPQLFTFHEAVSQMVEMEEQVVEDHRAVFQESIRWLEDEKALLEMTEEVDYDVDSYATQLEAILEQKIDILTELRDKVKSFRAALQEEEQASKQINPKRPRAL
inactive: erlotinib -0.008 | [1] 0.02 | [2] -0.014 | [3] -0.007 | [4] -0.037 | [5] 0.001 | [6] -0.022 | [7] -0.02 | [8] -0.041 | IRAK-1-4 Inhibitor I -0.026 | ibrutinib 0.031 | [9] 0 | ralimetinib 0.017 | [10] 0.009 | [11] 0.002 | [12] -0.01 | [13] -0.002 | [14] -0.02 | [15] 0.032 | [16] 0.018

KPNA2 (UniProt P52292)
inactive: erlotinib 0.009 | [1] 0.03 | [2] -0.026 | [3] 0.005 | [4] 0.002 | [5] -0.003 | [6] -0.053 | [7] -0.017 | [8] 0.013 | IRAK-1-4 Inhibitor I -0.02 | ibrutinib -0.044 | [9] -0.011 | ralimetinib -0.001 | [10] -0.023 | [11] 0.009 | [12] -0.01 | [13] -0.027 | [14] -0.032 | [15] 0.051 | [16] 0.041

MRPL10 isoform 2 (UniProt Q7Z7H8)
inactive: erlotinib -0.032 | [1] 0 | [2] 0.043 | [3] 0.022 | [4] -0.141 | [5] -0.002 | [6] -0.016 | [7] -0.062 | [8] 0.015 | IRAK-1-4 Inhibitor I 0.014 | ibrutinib -0.062 | [9] -0.013 | ralimetinib 0.047 | [10] -0.019 | [11] -0.04 | [12] -0.029 | [13] -0.005 | [14] 0.025 | [15] 0.053 | [16] 0.042

MAPK9 (UniProt P45984)
active: [6] 0.393 | [9] 0.234 | ralimetinib 0.366
inactive: erlotinib -0.001 | [1] 0.017 | [2] -0.018 | [3] -0.015 | [4] 0.014 | [5] 0.068 | [7] 0.061 | [8] -0.032 | IRAK-1-4 Inhibitor I -0.014 | ibrutinib -0.024 | [10] 0.002 | [11] -0.029 | [12] -0.038 | [13] -0.086 | [14] 0.103 | [15] -0.029 | [16] -0.015

LSM8 (UniProt O95777)
UniProt O95777, sequence (O95777 whole entry, looked up): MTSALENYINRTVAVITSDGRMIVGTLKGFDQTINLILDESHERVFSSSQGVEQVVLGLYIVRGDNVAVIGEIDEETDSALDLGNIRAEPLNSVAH
inactive: erlotinib -0.034 | [1] 0.003 | [2] -0.003 | [3] 0.027 | [5] -0.026 | [6] 0.066 | [7] -0.008 | [8] -0.021 | IRAK-1-4 Inhibitor I 0.028 | ibrutinib 0.051 | [9] 0.012 | ralimetinib 0.055 | [10] -0.021 | [11] -0.02 | [12] -0.01 | [13] -0.011 | [14] 0.03 | [15] -0.007 | [16] 0.005
active: [4] 0.423

MCU (UniProt Q8NE86)
UniProt Q8NE86, sequence (Q8NE86 whole entry, looked up): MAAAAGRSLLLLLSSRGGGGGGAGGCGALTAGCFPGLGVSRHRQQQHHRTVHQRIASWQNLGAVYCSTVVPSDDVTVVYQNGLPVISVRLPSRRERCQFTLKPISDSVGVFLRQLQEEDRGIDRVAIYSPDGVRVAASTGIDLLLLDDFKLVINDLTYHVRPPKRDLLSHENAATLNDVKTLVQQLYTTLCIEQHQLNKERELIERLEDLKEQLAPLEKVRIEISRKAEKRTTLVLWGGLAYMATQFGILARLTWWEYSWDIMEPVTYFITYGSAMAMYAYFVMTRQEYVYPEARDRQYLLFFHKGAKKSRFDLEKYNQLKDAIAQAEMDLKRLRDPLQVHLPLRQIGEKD
inactive: erlotinib 0.045 | [1] -0.028 | [2] -0.09 | [3] 0.02 | [4] 0.057 | [5] -0.035 | [6] 0.084 | [7] 0.055 | [8] 0.015 | IRAK-1-4 Inhibitor I 0.064 | ibrutinib -0.05 | [9] 0.04 | ralimetinib 0.086 | [10] -0.021 | [11] -0.055 | [12] 0.014 | [13] 0.02 | [14] 0.034 | [15] 0.014 | [16] -0.023

KRR1 (UniProt Q13601)
inactive: erlotinib 0.016 | [1] -0.232 | [2] -0.007 | [3] -0.019 | [4] 0.009 | [5] -0.01 | [6] 0.045 | [7] -0.032 | [8] 0.06 | IRAK-1-4 Inhibitor I -0.069 | ibrutinib 0.037 | [9] 0.009 | ralimetinib 0.035 | [10] 0.042 | [11] -0.04 | [12] 0.041 | [13] -0.032 | [14] 0.144 | [15] 0.093 | [16] -0.027
